In article PMC7862700, “An all-to-all approach to the identification of sequence-specific readers for epigenetic DNA modifications on cytosine” one finds binding signal data, which are given here for one sequence.

Common to all, as to experiment: DAPPL (digital affinity profiling via proximity ligation, sequencing); 10 mM Tris-HCl pH 7.5, 50 mM NaCl, 1 mM DTT, 4% glycerol, room temperature, 30 min; GST-TFs on glutathione beads, 16-mer random dsDNA library, 0.1% formaldehyde crosslink after washing; high values mean tight binding
The target of one test is T1, FLI1 (Homo sapiens, UniProt Q01543 1-452).
T1 sequence: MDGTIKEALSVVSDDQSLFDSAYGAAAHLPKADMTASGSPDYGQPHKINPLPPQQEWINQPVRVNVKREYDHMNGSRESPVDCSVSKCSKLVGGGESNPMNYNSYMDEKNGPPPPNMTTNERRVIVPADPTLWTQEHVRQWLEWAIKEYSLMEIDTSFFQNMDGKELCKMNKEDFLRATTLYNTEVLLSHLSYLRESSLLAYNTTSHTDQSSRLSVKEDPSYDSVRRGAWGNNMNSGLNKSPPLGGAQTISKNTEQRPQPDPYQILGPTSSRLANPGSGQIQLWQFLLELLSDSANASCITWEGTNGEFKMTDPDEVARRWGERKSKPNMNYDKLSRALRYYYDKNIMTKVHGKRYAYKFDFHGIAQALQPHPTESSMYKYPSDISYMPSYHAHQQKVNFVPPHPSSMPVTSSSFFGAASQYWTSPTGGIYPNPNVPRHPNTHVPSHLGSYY
Conditions: protein: recombinant; tags: N-terminal GST; dsDNA, one strand shown. The method, boiled down: (§1)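 Beads coated with glutathione captured GST-fused human transcription factors that had been expressed in yeast, and the factors were then given DNA barcodes and pooled with a tag-only sample. The pools were incubated with 200 nmole of a random double-stranded 16-mer DNA library in Tris/NaCl/DTT/glycerol buffer for 30 min at room temperature, washed, crosslinked with 0.1% formaldehyde and proximity-ligated with BsaI/T4 ligase at 37 °C for 1 h. PCR amplification and Illumina NextSeq500 sequencing came last. Binding signal is each hexamer's read frequency for a factor divided by its frequency for the tag-only sample.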

The target of the next test is T2, ELK1 (Homo sapiens, UniProt P19419 1-428).
T2 sequence: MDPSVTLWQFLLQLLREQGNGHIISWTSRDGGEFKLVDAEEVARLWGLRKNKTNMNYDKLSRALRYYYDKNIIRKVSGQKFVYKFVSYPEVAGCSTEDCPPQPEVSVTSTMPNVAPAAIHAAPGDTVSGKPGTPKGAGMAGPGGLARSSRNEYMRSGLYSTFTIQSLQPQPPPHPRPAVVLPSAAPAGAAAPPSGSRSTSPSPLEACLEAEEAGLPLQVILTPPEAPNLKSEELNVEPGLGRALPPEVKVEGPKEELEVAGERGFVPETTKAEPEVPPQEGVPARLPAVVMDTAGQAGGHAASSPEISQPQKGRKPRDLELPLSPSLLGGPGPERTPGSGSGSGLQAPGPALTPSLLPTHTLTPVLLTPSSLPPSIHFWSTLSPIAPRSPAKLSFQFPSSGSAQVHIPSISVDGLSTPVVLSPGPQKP
To be noted: protein: recombinant; tags: N-terminal GST; dsDNA, one strand shown. The essentials:
as §1

In another test the target is T3, GABPA (Homo sapiens, UniProt Q06546 1-454).
T3 sequence: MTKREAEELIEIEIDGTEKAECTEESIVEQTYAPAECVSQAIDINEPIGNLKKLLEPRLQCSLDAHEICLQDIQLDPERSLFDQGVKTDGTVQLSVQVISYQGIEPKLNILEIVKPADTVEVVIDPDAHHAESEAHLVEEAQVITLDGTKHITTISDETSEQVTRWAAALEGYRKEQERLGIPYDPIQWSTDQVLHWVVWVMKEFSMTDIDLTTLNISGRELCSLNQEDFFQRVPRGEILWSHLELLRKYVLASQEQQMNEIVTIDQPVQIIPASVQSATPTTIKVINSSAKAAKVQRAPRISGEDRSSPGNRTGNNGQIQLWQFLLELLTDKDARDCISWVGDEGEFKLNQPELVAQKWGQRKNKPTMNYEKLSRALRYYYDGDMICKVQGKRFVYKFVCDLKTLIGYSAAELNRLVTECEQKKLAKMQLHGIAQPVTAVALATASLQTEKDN
To be noted: protein: recombinant; tags: N-terminal GST; dsDNA, one strand shown. The essentials: as §1

In the next test the target is T4, ERG (Homo sapiens, UniProt P11308 1-479).
T4 sequence: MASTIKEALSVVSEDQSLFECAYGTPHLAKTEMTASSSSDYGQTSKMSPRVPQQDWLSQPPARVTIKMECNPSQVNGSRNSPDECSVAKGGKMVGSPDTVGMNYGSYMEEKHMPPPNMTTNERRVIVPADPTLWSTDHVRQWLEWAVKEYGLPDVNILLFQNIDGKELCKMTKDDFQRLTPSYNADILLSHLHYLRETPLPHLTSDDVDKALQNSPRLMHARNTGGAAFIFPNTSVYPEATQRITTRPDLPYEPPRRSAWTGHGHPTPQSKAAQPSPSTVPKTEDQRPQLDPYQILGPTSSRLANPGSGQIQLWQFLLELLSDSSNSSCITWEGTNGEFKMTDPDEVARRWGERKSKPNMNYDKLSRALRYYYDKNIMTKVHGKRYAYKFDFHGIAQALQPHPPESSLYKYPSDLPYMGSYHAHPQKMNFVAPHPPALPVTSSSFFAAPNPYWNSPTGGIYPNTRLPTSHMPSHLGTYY
Conditions: protein: recombinant; tags: N-terminal GST; dsDNA, one strand shown. The method, boiled down: as §1

Another test concerns the target ELF1 (Homo sapiens, UniProt P32519 1-619). Conditions: protein: recombinant; tags: N-terminal GST; dsDNA, one strand shown. The essentials:
as §1

For another test, the target named is T5, EHF (Homo sapiens, UniProt Q9NZC4 1-300).
T5 sequence: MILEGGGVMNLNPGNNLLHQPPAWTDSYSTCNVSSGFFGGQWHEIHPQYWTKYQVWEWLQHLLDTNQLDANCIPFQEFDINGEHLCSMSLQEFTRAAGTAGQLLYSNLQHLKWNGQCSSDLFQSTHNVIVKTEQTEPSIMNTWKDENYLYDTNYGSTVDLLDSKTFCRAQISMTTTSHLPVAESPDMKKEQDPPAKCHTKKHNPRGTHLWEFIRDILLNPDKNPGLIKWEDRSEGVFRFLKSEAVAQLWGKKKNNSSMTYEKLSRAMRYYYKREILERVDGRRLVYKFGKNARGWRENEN
Conditions: protein: recombinant; tags: N-terminal GST; dsDNA, one strand shown. The method, boiled down:
as §1

The next test addresses SPI1 (Homo sapiens, UniProt P17947 1-270). To be noted: protein: recombinant; tags: N-terminal GST; dsDNA, one strand shown. The essentials: as §1
For the next test, the target named is SPIB (Homo sapiens, UniProt Q01892 1-262). To be noted: protein: recombinant; tags: N-terminal GST; dsDNA, one strand shown. The essentials: as §1
Chain of SPIB (Q01892 whole entry): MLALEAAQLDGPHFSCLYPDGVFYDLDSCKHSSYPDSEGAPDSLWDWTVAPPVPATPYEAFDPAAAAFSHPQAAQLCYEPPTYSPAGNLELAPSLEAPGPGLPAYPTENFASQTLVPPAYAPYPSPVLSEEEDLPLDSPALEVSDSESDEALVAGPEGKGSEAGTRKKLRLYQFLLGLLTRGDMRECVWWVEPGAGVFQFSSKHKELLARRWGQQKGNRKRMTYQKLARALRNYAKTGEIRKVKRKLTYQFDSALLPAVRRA
The target in a further test is T6, ELK3 (Homo sapiens, UniProt P41970 1-407).
T6 sequence: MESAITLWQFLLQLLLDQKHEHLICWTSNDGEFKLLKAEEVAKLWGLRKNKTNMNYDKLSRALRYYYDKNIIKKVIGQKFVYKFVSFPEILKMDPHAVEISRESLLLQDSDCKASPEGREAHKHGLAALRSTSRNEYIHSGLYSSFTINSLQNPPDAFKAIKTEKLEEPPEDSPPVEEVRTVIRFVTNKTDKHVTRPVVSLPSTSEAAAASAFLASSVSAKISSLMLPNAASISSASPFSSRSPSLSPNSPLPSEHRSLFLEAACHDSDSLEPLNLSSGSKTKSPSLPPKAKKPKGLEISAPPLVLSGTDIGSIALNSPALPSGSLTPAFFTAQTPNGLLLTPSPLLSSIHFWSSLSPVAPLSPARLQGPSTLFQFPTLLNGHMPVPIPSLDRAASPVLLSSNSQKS
To be noted: protein: recombinant; tags: N-terminal GST; dsDNA, one strand shown. The method, boiled down:
as §1

The target of the next test is T7, FEV (Homo sapiens, UniProt Q99581 1-238).
T7 sequence: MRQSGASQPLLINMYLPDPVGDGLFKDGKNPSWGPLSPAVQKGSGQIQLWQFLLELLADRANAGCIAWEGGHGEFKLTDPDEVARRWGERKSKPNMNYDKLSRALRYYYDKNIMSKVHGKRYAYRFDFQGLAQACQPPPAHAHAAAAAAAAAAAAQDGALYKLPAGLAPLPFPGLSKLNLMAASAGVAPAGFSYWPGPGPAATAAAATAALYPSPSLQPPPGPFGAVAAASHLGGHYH
Conditions: protein: recombinant; tags: N-terminal GST; dsDNA, one strand shown. The method, boiled down: as §1

A further test has as its target ETV5 (Homo sapiens, UniProt P41161 1-510). Conditions: protein: recombinant; tags: N-terminal GST; dsDNA, one strand shown. The essentials:
as §1

For the next test, the target named is HSF1 (Homo sapiens, UniProt Q00613 1-529). To be noted: protein: recombinant; tags: N-terminal GST; chain copies: 3; dsDNA, one strand shown. The essentials:
as §1

A further test deals with T8, SPIC (Homo sapiens, UniProt Q8N5J4 1-248).
T8 sequence: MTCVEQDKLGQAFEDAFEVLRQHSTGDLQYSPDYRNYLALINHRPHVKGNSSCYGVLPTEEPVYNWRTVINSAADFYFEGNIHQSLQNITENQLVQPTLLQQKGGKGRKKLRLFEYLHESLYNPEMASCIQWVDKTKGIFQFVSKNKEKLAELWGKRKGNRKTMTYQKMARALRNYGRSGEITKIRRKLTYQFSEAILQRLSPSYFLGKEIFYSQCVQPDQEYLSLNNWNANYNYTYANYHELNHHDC
Conditions: protein: recombinant; tags: N-terminal GST; dsDNA, one strand shown. The essentials:
as §1

The target of the next test is ELF4 (Homo sapiens, UniProt Q99607 1-663). To be noted: protein: recombinant; tags: N-terminal GST; dsDNA, one strand shown. The method, boiled down:
as §1

A further test addresses T9, ELK4 (Homo sapiens, UniProt P28324-2 1-405).
T9 sequence: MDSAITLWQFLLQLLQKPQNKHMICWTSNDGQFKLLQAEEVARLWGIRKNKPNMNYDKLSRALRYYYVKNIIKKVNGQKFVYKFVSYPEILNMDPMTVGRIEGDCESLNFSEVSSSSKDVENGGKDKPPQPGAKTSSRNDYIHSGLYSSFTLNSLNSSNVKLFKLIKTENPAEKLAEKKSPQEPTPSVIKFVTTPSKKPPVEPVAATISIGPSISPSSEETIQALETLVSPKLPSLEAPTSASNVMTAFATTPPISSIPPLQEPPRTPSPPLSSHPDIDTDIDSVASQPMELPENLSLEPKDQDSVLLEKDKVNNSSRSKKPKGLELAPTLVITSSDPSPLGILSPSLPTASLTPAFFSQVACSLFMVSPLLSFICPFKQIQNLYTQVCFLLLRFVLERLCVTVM
Conditions: protein: recombinant; tags: N-terminal GST; dsDNA, one strand shown. The method, boiled down:
as §1

The next test addresses T10, ETV2 (Homo sapiens, UniProt O00321 1-342).
T10 sequence: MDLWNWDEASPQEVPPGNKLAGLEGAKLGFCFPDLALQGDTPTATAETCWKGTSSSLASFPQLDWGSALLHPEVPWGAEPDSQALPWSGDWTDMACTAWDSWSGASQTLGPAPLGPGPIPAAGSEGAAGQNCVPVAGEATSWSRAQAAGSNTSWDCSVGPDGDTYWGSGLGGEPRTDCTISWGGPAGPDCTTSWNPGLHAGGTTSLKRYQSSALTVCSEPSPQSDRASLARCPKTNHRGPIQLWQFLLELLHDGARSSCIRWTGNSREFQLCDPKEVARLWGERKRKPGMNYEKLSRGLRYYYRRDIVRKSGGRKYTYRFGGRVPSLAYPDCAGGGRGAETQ
To be noted: protein: recombinant; tags: N-terminal GST; dsDNA, one strand shown. The essentials: as §1

The target of a further test is T11, ELF3 (Homo sapiens, UniProt P78545 1-371).
T11 sequence: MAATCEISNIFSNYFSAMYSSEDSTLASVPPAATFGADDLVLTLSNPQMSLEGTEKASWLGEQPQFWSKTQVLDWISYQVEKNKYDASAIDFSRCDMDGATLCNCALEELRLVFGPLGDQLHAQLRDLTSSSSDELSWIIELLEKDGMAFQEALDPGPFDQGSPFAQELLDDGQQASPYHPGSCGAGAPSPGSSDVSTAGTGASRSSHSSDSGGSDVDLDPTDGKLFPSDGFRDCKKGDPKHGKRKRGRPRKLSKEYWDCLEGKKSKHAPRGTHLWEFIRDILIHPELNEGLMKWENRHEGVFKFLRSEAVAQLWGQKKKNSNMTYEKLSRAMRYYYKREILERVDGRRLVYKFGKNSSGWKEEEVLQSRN
Conditions: protein: recombinant; tags: N-terminal GST; dsDNA, one strand shown. The essentials:
as §1

A further test concerns the target CRX (Homo sapiens, UniProt O43186 1-299). Conditions: protein: recombinant; tags: N-terminal GST; dsDNA, one strand shown. The essentials:
as §1

The next test has as its target ETV1 (Homo sapiens, UniProt P50549 1-477). To be noted: protein: recombinant; tags: N-terminal GST; dsDNA, one strand shown. The essentials: as §1

Chain of ETV1 (P50549 whole entry): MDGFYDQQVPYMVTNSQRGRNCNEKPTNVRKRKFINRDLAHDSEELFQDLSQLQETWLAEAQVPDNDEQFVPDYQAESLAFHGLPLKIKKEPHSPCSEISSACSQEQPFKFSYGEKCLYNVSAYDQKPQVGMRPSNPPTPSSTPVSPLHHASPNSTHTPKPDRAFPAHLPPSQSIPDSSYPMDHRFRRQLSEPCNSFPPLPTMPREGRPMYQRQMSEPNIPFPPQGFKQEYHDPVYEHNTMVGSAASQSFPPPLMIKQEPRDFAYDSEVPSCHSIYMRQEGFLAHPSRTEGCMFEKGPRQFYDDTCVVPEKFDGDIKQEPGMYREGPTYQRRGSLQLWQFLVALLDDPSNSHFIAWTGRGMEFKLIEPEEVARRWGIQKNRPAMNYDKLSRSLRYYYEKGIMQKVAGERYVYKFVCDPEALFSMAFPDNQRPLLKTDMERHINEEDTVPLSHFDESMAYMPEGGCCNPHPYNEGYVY
Chain of ELF1 (P32519 whole entry): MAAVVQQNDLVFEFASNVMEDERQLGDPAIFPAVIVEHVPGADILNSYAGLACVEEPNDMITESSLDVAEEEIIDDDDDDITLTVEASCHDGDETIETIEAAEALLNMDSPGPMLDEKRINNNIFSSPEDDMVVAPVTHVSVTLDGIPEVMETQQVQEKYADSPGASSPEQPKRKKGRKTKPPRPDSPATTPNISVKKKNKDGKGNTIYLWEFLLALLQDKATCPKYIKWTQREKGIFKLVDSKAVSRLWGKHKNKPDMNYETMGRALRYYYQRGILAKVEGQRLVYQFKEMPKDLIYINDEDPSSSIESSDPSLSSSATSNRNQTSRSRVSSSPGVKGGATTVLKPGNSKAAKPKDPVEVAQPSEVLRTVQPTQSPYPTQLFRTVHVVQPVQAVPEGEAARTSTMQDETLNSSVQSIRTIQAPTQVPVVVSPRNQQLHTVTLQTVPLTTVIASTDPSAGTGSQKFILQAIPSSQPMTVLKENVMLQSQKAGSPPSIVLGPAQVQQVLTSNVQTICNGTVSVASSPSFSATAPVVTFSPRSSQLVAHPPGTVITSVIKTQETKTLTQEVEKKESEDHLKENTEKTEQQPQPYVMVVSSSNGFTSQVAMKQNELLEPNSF
Chain of ETV5 (P41161 whole entry): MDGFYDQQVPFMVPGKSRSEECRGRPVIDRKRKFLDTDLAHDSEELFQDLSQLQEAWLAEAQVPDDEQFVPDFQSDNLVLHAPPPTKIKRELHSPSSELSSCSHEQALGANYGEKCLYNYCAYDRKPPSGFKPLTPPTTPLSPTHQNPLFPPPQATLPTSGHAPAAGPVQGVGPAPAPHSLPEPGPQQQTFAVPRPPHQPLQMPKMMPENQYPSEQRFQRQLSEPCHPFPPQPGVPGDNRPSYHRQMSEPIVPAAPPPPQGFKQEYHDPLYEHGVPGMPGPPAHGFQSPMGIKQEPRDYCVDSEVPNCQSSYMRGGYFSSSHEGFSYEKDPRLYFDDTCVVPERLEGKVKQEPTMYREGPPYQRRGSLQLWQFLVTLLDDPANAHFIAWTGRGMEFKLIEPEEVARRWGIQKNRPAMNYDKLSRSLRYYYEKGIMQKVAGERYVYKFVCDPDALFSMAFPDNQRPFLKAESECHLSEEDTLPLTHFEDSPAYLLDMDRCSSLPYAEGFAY
Chain of HSF1 (Q00613 whole entry): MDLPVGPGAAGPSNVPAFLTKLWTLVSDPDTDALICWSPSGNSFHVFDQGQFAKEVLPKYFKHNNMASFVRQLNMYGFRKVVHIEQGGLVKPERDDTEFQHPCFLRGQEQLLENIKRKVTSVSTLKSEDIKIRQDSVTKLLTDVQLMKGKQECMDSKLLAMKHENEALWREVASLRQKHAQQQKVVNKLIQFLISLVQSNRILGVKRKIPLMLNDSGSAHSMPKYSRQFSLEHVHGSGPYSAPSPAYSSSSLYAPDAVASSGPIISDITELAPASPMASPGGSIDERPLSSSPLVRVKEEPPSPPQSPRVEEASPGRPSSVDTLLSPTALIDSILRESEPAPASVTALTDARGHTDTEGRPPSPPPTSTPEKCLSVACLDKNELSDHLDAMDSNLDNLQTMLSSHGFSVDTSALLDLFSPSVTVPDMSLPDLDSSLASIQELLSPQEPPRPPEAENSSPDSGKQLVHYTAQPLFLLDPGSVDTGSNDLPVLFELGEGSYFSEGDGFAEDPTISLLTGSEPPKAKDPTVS
Chain of CRX (O43186 whole entry): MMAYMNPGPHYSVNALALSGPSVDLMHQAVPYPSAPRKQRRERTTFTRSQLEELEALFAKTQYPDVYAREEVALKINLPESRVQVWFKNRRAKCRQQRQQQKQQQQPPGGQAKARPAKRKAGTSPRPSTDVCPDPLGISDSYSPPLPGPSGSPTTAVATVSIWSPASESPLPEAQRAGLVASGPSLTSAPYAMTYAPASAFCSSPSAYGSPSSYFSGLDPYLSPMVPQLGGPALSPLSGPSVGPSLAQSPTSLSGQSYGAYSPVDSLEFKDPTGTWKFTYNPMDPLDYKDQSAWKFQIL
Chain of ELF4 (Q99607 whole entry): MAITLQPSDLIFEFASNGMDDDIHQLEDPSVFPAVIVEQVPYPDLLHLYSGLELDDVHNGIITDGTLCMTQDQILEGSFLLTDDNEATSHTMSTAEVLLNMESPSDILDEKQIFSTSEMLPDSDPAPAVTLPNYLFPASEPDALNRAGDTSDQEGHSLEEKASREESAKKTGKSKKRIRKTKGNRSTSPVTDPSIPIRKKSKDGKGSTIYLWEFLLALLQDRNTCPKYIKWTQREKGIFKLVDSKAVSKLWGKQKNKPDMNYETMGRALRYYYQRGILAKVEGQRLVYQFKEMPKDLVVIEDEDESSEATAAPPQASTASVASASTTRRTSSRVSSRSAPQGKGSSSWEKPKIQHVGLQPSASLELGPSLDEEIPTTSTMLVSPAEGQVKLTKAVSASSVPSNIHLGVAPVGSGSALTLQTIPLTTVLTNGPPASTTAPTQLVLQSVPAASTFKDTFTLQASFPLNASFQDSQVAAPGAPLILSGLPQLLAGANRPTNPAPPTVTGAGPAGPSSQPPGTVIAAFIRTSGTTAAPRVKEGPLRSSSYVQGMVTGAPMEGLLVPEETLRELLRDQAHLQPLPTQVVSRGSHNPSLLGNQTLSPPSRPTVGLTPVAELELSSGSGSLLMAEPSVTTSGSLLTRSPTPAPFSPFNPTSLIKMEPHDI

As to CCGACT, the binding signal with FLI1 is 1.43 fold enrichment (6-mer frequency, TF over GST control); in the test with ELK1 it was 1.6 fold enrichment (6-mer frequency, TF over GST control); with GABPA, 1.48 fold enrichment (6-mer frequency, TF over GST control); in the test with ERG, 1.52 fold enrichment (6-mer frequency, TF over GST control); with ELF1, 1.44 fold enrichment (6-mer frequency, TF over GST control); with EHF, 1.48 fold enrichment (6-mer frequency, TF over GST control). Further, the binding signal in the test with SPI1 was 1.4 fold enrichment (6-mer frequency, TF over GST control); in the test with SPIB, 1.64 fold enrichment (6-mer frequency, TF over GST control); in the test with ELK3 it was 1.58 fold enrichment (6-mer frequency, TF over GST control); with FEV it was 1.52 fold enrichment (6-mer frequency, TF over GST control); in the test with ETV5, 1.44 fold enrichment (6-mer frequency, TF over GST control); with HSF1 it was 1.29 fold enrichment (6-mer frequency, TF over GST control). Moreover, the binding signal in the test with SPIC is 1.53 fold enrichment (6-mer frequency, TF over GST control); with ELF4 it was 1.52 fold enrichment (6-mer frequency, TF over GST control); in the test with ELK4, 1.56 fold enrichment (6-mer frequency, TF over GST control); with ETV2 it was 1.46 fold enrichment (6-mer frequency, TF over GST control); with ELF3, 1.55 fold enrichment (6-mer frequency, TF over GST control); with CRX, 1.45 fold enrichment (6-mer frequency, TF over GST control). Further, in the test with ETV1, the binding signal was 1.6 fold enrichment (6-mer frequency, TF over GST control).
